From ChEMBL document CHEMBL3988442, “University of Dundee, Small-Polar-MMV Screening Library” (2021)
The whole screen tested about 48,000 compounds, of which about 13,000 (27%) showed an effect of 50% or more. This is one part of the list.

tested on: Wolbachia pipientis; assay: Anti-Wolbachia Cell-Based Screen; format: functional; parameters: scale not given: in the data most compounds retested in dose-response had high values; settings: 5 µM

Structure (SMILES)	Percent Effect
Cc1ccc(N(CC(=O)NCc2nnc3n2CCC3)S(C)(=O)=O)cc1	-5.606%
O=C(O)C(F)(F)F.O=C(O)C(F)(F)F.O=C(c1ccncc1F)N1Cc2nc(CN3CCCCC3)oc2C1	-18.26%
O=C(NCC1CC2(CO1)CN(c1ncccn1)C2)C1CCC1 (stereo not drawn)	124.3%
O=C(O)C(F)(F)F.O=C(O)C(F)(F)F.O=C(O)c1c(-c2ccncc2)ncc2c1CCN(C1CCOC1)C2 (stereo not drawn)	-10.9%
CCc1nccn1C1CCCN(C(=O)c2cc(C3CC3)on2)C1 (stereo not drawn)	0.1203%
Cc1nc(C)n(C2CCCN(C(=O)c3cc(C(N)=O)cs3)C2)n1 (stereo not drawn)	0.8263%
Cc1noc2ncnc(N3CCC(O)(Cn4ccnc4)CC3)c12	-11.6%
CC[C@@H](CO)NC(=O)c1cccc(CCC(C)(C)O)c1	0.6007%
O=C(CCc1ccco1)N1CCCN(Cc2cscn2)CC1	110.3%
Cc1cc(C)c(C#N)c(N2CCC3(CCCN(CCO)C3=O)C2)n1 (stereo not drawn)	111.5%
Cc1c(F)cccc1NC(=O)N(C(C)CS(C)(=O)=O)C1CC1 (stereo not drawn)	-14.75%
COCC(=O)N1CCC(C(=O)Nc2ccc(S(N)(=O)=O)cc2)CC1	-0.7847%
CC(C)c1cc(C(=O)N2CCN(c3ncc4c(n3)CCOC4)CC2)on1	106.5%
O=C(c1cccnc1)N1Cc2ccccc2OCC1Cn1ccnc1 (stereo not drawn)	99.63%
CN(C)C(=O)c1cccc(C[S+]([O-])CC(=O)NC2CCCC2)c1 (stereo not drawn)	8.2%
CCN(CC)C(=O)c1cc(C2(C)CCN(C(C)=O)CC2)nc(C)n1	112.9%
Cc1nc[nH]c1CN1C[C@@H]2CC[C@H](C1)N(C(=O)CCNS(C)(=O)=O)C2	-6.405%
Cn1ccnc(Nc2ccc3c(c2)CCN3C(=O)c2ccoc2)c1=O	61.04%
CCN(Cc1ccncc1)c1nc(C)nc2oc(C)nc12	-65.89%
COCCOC[C@]1(CNCc2ccc(F)cc2)C[C@@H](O)[C@@H](O)C1.Cl	9.118%
Cn1nccc1C(=O)N1CCOC(Cc2cccc(C(F)(F)F)c2)C1 (stereo not drawn)	-3.764%
OC1(CNc2cc(C(F)(F)F)nc3ccccc23)CCOCC1	28.2%
COc1ccccc1C1(O)CCCN(C(=O)c2cnc(SC)nc2)C1 (stereo not drawn)	97.81%
Cn1cc(N2CCN(c3ccc(C#N)cc3F)CC2=O)cn1	-27.57%

Structure (SMILES)	Percent Effect
COc1ccc(C2CC(=O)Nc3c2nc2n3CCCC2)cc1O (stereo not drawn)	0.05289%
Cc1cc(CN(C)C(=O)c2cc(COc3ccccc3)[nH]n2)n[nH]1	-16.83%
O=C(NCc1ccco1)[C@H]1CC[C@@H]2[C@@H](CCN2Cc2cccnc2)O1.O=C(O)C(F)(F)F.O=C(O)C(F)(F)F	-10.47%
COc1ccc(C2=CCN(C(=O)C3CC(=O)N(C4CC4)C3)CC2)cc1 (stereo not drawn)	-2.251%
COCc1noc(-c2ccc(N(C)Cc3c(C)n[nH]c3C)nc2)n1	-8.806%
Cc1nn(CC(=O)N2CCN(Cc3cnn(C)c3C)CC2)cc1Br	123%
CS(=O)(=O)N1C[C@H]2CCCN(Cc3ccsc3)[C@H]2C1.O=C(O)C(F)(F)F	-0.02998%
COCC(=O)N[C@H]1C[C@H]2C(=O)NC[C@@H](CCC(=O)NC3CC3)N2C1	-1.651%
O=C(NCc1ccc2[nH]c(=O)[nH]c2c1)c1ccc(CN2CCCC2)o1	-9.598%
CCC(C)N(Cc1sccc1C)C(=O)c1cc(N)ccn1 (stereo not drawn)	107.3%
Cc1noc(C)c1CCC(=O)N1CCN(CCn2cncn2)CC1	-13.84%
CN1CCC(NC(=O)CCCc2cc(Cl)sc2Cl)C1=O (stereo not drawn)	-5.326%
O=C(Nc1cn[nH]c1)N(CCO)C1CCc2ccccc21 (stereo not drawn)	3.342%
C1CN(c2nc(C3CC3)ns2)CCO1	-22.29%
O[C@@H]1Cc2ccccc2[C@@H]1Nc1ncccc1F	-3.78%
O=C(O)C(F)(F)F.O=C(O)C(F)(F)F.O=C1COC2(CCN(Cc3cccs3)CC2)CN1c1cccnc1	97.28%
COc1ccc(S(=O)(=O)Nc2cnc(N(C)C)nc2)cc1	87.85%
CNC(=O)c1csc(-c2cccnc2)n1	130%
Cc1cc(N2CCN(C(=O)c3cn(C)c4ccccc34)CC2)nc(C)n1	1.104%
Cc1nc(CCNC(=O)NCC(O)c2cccc(Cl)c2)cs1 (stereo not drawn)	5.885%
CC1CCC2(CC1)Nc1ccccc1CO2 (stereo not drawn)	93.91%
CC(CCc1cccn1C)NC(=O)Nc1cccn(C)c1=O (stereo not drawn)	-4.481%
c1cnnc(NCC2CN(CCn3cccn3)CCO2)c1 (stereo not drawn)	-18.13%
Cc1ccc(C(=O)N2CCN(CCc3cccs3)CC2)c(=O)[nH]1	4.078%
